# What was measured:
# Assay in all cases: PBM binding z-score (relative to random genomic background probes); higher = stronger binding; sequences stand for … in GC…GCGATTGACAGCGTAGAATGAAGG
# [1] = tested on: RARb homodimer (NR concentration 270 nM)
# How it was run: (§1)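 Ligand-free nuclear receptor dimers were applied to custom Agilent 4×180K protein-binding microarrays whose double-stranded probes carried direct-repeat seeds, single-nucleotide variants, half-site ablations and random human genomic background sequences in 34-nt variable regions. Incubation lasted 1 h. Binding z-scores were computed against the random background probes from regression-normalized fluorescence.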
# [2] = tested on: RARg:RXRa (NR concentration 270 nM, RXRa partner concentration 90 nM)
# How it was run: as §1
# [3] = tested on: RARg homodimer (NR concentration 270 nM)
# How it was run: as §1
# [4] = tested on: RXRa DBDmut IVT, anti-RXR (DBD mutation: RXRa K156A/R161A, NR concentration 90 nM)
# How it was run: as §1
# [5] = tested on: RXRa homodimer (NR concentration 180 nM)
# How it was run: as §1
# [6] = tested on: THRa:RXRa (NR concentration 90 nM, RXRa partner concentration 90 nM)
# How it was run: as §1
# [7] = tested on: THRa homodimer (NR concentration 90 nM)
# How it was run: as §1
# [8] = tested on: VDR:RXRa (NR concentration 270 nM, RXRa partner concentration 90 nM)
# How it was run: as §1
# [9] = tested on: VDR homodimer (NR concentration 270 nM)
# How it was run: as §1
Sequence,PBM binding z-score [1],PBM binding z-score [2],PBM binding z-score [3],PBM binding z-score [4],PBM binding z-score [5],PBM binding z-score [6],PBM binding z-score [7],PBM binding z-score [8],PBM binding z-score [9]
TATACAGGGTCAGAGGCCAGAGTACGAATGTCGA,3.01,4.21,4.27,1.39,4.32,2.74,0.817,3.24,2.2
GATAGAGGGTCAAGGCCAGAGTACGCGTATTGAT,3.47,4.81,4.67,1.49,4.38,2.65,0.388,3.37,1.59
ACTAGTTGGTCAGCTGAGGTCACACGCAATTCGG,4.17,4.1,4.4,1.4,4.02,5,5.12,4.46,3.63
GCGACTGGGGCACAGCAGGTTACCATAAGGTTGG,1.23,0.566,0.841,-0.647,0.331,2.47,-0.0588,-0.208,-0.59
TGTCGGAGGACACGAAGGTCAGAGCTTTCCAGAG,3.4,3.38,4.14,-0.488,1.8,2.92,0.651,2.42,0.981
AGAACGAGGGCAATGAGTTGATAGCTCGGGTGGC,0.713,0.827,1.26,1.77,0.484,0.779,-0.312,4.8,2.69
CGTCAAAGTTCAACTAAGGTATCGTAAAGCACGC,4.26,5.92,6.75,4.68,5.21,4.92,0.41,4.28,4.04
AGTCAAAGTTCATATAGGTAACGTAAGATATGCT,3.55,5.1,5.32,4.83,4.41,2.28,-0.342,4.4,5.14
TCTTGTAGATCAGCAGGTCAAGAAAGCTGGCCAA,2.13,2.22,1.55,0.289,2.05,1.89,0.0646,1.17,0.194
CTACCAAGGTGAACAAGGTCGTTGCTTACTATTC,2.09,1.83,1.34,1.73,2.12,3.15,2.03,6.16,2.89
CCAGGCAGGTGAAAGGTAACTCAGTCTGGTACGC,0.447,0.784,0.255,-0.641,1.53,0.824,-0.15,0.277,-0.0369
GCGACCGGGGCATCAGCAGGTTACCATAACTTAA,1.37,2.27,1.64,-0.302,0.943,1.61,0.295,0.435,-0.185
GCTTGTAGATCAAGCTTAAGAAAGACTAAGCTAA,-1.31,-0.516,-0.459,-0.635,-0.645,-0.583,-1.48,-0.459,-0.457
ATCTCTAGGTAAACTTCAGTGAAAGATCGATAGA,0.191,0.307,0.513,0.168,0.222,0.667,0.466,0.36,0.34
AATACAGGGTCACTAGCCCAGAGTAGGTACGAAT,2.95,4.82,4.62,2.61,5.17,3.22,1.13,4,2.21
CCTGCTAGGTCAATGGTCAGGTAAAGCAGCTCGC,2.93,3.45,4.27,1.52,2.28,2.65,1.34,0.722,0.248
CTACCAAGGTGAACAAGGTCGTTGACTACTATTC,2.28,2.17,1.67,1.6,2.34,3.49,2,6.23,2.59
TTACCAAGGTGAAGGGCGTTGATCCCTCTGTAGA,0.953,0.413,0.407,-0.371,0.755,1.49,0.536,0.253,-0.115
TCGAGTAGGTTAGTCAGGGCATTCAGCCAACATA,0.896,-0.14,0.189,0.358,-0.156,1.1,0.314,2.59,0.685
CGAACTAGGTCAAGGAGAGTGAATCTCCGCACGC,2.9,3.91,4.76,1.44,2.85,2.28,0.799,1.33,-0.00315
CCTGCTAGGTCAATGGTCAGCTAGAGCAGCTCGC,2.68,3.14,3.81,1.45,2.19,2.33,0.515,0.675,-0.262
CTCGAAAGCTCGTGCTCAGGTGAGTATACCAAAC,-0.48,-0.629,-0.592,-0.295,-0.748,0.472,0.274,-0.8,-0.591
TAGCCTAGGTCATTCAGGGGCCCGTATAGAAAGC,2.42,4.22,3.89,1.39,2.77,3.61,0.839,2.51,1.32
ACTATTAGTTGACTTAGGGCGACCGATACGACGC,0.553,0.564,0.841,1.02,0.421,1.12,0.262,0.175,0.166
CGTCCAAGGTCAGAGTGGTCAGTGAATGCCGAGT,3.83,4.78,5.48,2.94,3.42,3.59,1.9,3.87,2.23
ATCGAAAGGTCGTGAGGTGATTATACAGAAAGGC,2.49,4.47,3.99,1.6,5.42,3.17,1.15,3.61,1.07

Sequence,PBM binding z-score [1],PBM binding z-score [2],PBM binding z-score [3],PBM binding z-score [4],PBM binding z-score [5],PBM binding z-score [6],PBM binding z-score [7],PBM binding z-score [8],PBM binding z-score [9]
TCGAGTAGGTTAGTCGAGGCATTCAGCCAACATA,-0.449,-0.298,-0.249,-0.0873,-0.032,0.444,-0.612,-0.258,-0.393
ACAGACAGGTGATGAAGGTAACGCAGGCTATCAT,0.353,0.208,0.319,-0.195,0.253,0.435,-0.159,-0.0633,-0.267
CCTACTGGGCCAAGGTCATTAATCAGTCAAAGCA,3.03,3.21,2.99,1.47,2.71,3.1,2.03,2.84,3.22
TCATCTAGGTAAACAGGTGAAAGTCCGTAAGTTA,0.582,0.394,0.147,1.26,0.645,0.888,0.459,0.914,0.0533
TCTTGTAGATCAACAGGAGCTTAAGAAAGATCGA,-1.46,0.118,-0.187,-0.0794,-0.154,-0.552,-1.65,-0.21,-0.768
GCATATAGGTAATACAAGGTGAAAGTCCGATTGT,1.03,0.625,0.545,0.387,0.694,4.31,1.08,0.299,0.356
GGAACGAGGGCAAGTTGATATCAGAGTTTGATGG,1.7,1.66,2.58,2.63,0.916,1.46,0.151,1.42,2.21
AGTCAAAGTTCACTAGGTAACGAAAGATTCAGCT,3.45,4.86,5.55,3.95,3.92,1.85,0.1,3.25,3.69
TCTTGTAGATCAGTAGAGGTTAAGAAAGTGCGCT,1.26,0.475,0.344,0.802,1.24,1.88,-0.288,1.51,0.245
ACTAGCGGGCCAAGTTTGGGTCACTCAAACAAAG,2.11,2.14,1.65,-0.0414,1.01,2.43,0.811,0.318,0.0653
CCTAGTTGGCCAGGAGGTCACACACCGGATATGA,4.01,4.27,3.43,0.6,4.51,3.54,2.38,3.63,2.16
ATCTCTAGGTAATGTTCAGTGAAAGATCGATAGA,-0.207,0.262,0.561,0.333,0.234,0.493,0.382,0.188,0.364
CCTACTGCGCCAAAGGTCATTGATTCCAATGCTC,4.88,5.4,4.69,2.16,6.21,3.46,1.9,4.85,3.56
ATCTCTAGGTAATAAGTTCAGTGAAAGAGAGGAC,2.13,1.53,1.59,1.23,0.755,1.64,1.31,1.9,2.41
CGTCCAAGGTCATAGGAGGCCAGTGAAGACAGAT,4.11,5.88,5.84,3.97,5.41,4.9,2.32,4.93,3.03
GCTATTAGTTGAAAGGGCAACAGAATGATTCTCG,1.87,1.36,1.47,0.874,1.24,0.672,-0.526,0.688,0.397
GGAACGAGGGCATTCGAATTGATAGCATGGCGAT,0.601,1.21,1.55,3.14,0.908,0.827,-0.231,1.13,1.99
TCGAGTAGGTTAGTCGGTGCATTCAGCCAACATA,-0.0982,-0.434,-0.407,0.415,-0.152,-0.374,-0.377,3.31,0.902
CCAGACAGGTGAAAGGTAACTCATTCTGGTACGC,0.992,1.41,0.877,0.192,2.12,1.13,0.167,0.817,0.0322
ATATGTAGGTTACACCCGGGTCATTCAGGCTATG,3.06,3.97,2.06,0.528,3.23,3.77,2.45,4.27,2.67
GCTTGTAGATCAATGTTAAGAAAGACTAAGCTAA,-0.892,-0.411,-0.155,0.255,-0.609,-0.166,-1.2,-0.368,-0.713
CGTCCAAGCTCAATGCTAGGTCAGTGAAAGCATT,1.84,0.587,0.598,-0.0158,-0.025,1.09,0.344,-0.0498,-0.453
CCAACTGGGCCAAAGGTCATTGATTCCAATGCTC,4.44,5.57,4.82,1.61,5.9,3.07,0.791,4.72,2.39
GATACAGGGTCAAGGCCTGAGTACGCGTATTGAT,3.54,5.4,5.41,2.19,5.69,3.37,0.931,4.48,2.52
ATATGTAGGTTATCGGGTCATTCACTTTGCGCAT,3.14,3.43,2.55,1.88,3.56,3.39,2.94,3.73,3.12
TATACAGGGTCAAAGGCCATAGTACGAATGTCGA,3.79,5.96,5.29,3.05,7.75,3.78,0.843,5.08,3.25
